From PubChem BioAssay (NCI) come the findings set out here.

Each structure is given as a SMILES string. About 83,000 compounds went through this panel and 20% of them were active in at least one assay; those are over-represented in the sample as a whole.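 Each cell line was grown in a 96-well plate and treated with one concentration of compound for 48 hours. Values below 10 were considered active.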 Values without a mark were called inactive. Calls of active or inactive are those of the source.

Test systems include SR leukemia; RPMI-8226 leukemia; OVCAR-8 ovarian; OVCAR-5 ovarian; OVCAR-4 ovarian; SK-OV-3 ovarian; IGROV1 ovarian; OVCAR-3 ovarian; HS 578T breast; NCI/ADR-RES ovarian; T-47D breast; BT-549 breast; MDA-MB-435 melanoma; SW-620 colon; MCF7 breast; HCT-116 colon; HCC-2998 colon; KM12 colon; MDA-MB-468 breast.
Common to all, as to test: NCI-60 one-dose screen, 48 h (100 = growth as untreated, 0 = no growth, -100 = all killed)
Common to all, as to conditions: 10 µM

`N#Cc1ccc(-c2nn(-c3ccc(C(=O)O)cc3)cc2CNc2cccc(Br)c2)cc1`: the growth in the experiment with SR leukemia is 40.2%; with RPMI-8226 leukemia it was 33.1%; with OVCAR-8 ovarian, 49%; in the experiment on OVCAR-5 ovarian, 99.6%; in the experiment with OVCAR-4 ovarian it was 75.5%; with SK-OV-3 ovarian it was 112%. The growth was 79% in the experiment on IGROV1 ovarian; 38.7% in the experiment with OVCAR-3 ovarian; 52.6% with HS 578T breast; 13% in the experiment with NCI/ADR-RES ovarian; 35.4% in the experiment with T-47D breast; 1.51% (active) in the experiment on BT-549 breast. Besides, the growth was 59% in the experiment on MDA-MB-435 melanoma; 61.2% in the experiment on SW-620 colon; 48.2% in the experiment on MCF7 breast; 19.9% in the experiment on HCT-116 colon; 4.19% (active) in the experiment with HCC-2998 colon; 22.4% with KM12 colon.
In the case of `COc1ccc2[nH]c(=O)c(CSc3ccc(Nc4nccc(-c5ccc(Cl)cc5)n4)cc3)cc2c1`, the growth is 90.9% in the experiment on SR leukemia; 81.3% in the experiment with RPMI-8226 leukemia; 70.3% in the experiment on OVCAR-8 ovarian; 96.6% in the experiment with OVCAR-5 ovarian; 94.8% in the experiment with OVCAR-4 ovarian; 119% in the experiment on SK-OV-3 ovarian. The growth with IGROV1 ovarian was 105%; in the experiment with OVCAR-3 ovarian it was 116%; with HS 578T breast it was 63.8%; with NCI/ADR-RES ovarian, 73.7%; with T-47D breast, 78.6%; with BT-549 breast, 104%. For the same compound, the growth with MDA-MB-435 melanoma was 111%; in the experiment with SW-620 colon, 105%; in the experiment with MCF7 breast, 84.5%; in the experiment with HCT-116 colon it was 78.9%; in the experiment on HCC-2998 colon, 115%; with KM12 colon, 102%. Besides, the growth in the experiment with MDA-MB-468 breast was 97.9%.
Turning to `COc1cccc(/C=N/NC(=O)c2ccc3nc(-c4ccc(Cl)cc4)[nH]c3c2)c1O`, the growth is -36.8% (active) in the experiment on SR leukemia; -50.5% (active) with RPMI-8226 leukemia; -84.6% (active) in the experiment with OVCAR-8 ovarian; -63% (active) in the experiment on OVCAR-5 ovarian; -36.3% (active) in the experiment on OVCAR-4 ovarian; -84.6% (active) with SK-OV-3 ovarian. Moreover, the growth in the experiment on IGROV1 ovarian was -77.2% (active); in the experiment with OVCAR-3 ovarian, -87.4% (active); in the experiment with HS 578T breast, -54.7% (active); in the experiment on NCI/ADR-RES ovarian, 50.7%; in the experiment with T-47D breast, -33.2% (active); in the experiment with BT-549 breast, -96.7% (active). Further, the growth in the experiment with MDA-MB-435 melanoma was -89.3% (active); in the experiment on SW-620 colon it was -77.1% (active); in the experiment with MCF7 breast, -78.5% (active); with HCT-116 colon it was -90.3% (active); in the experiment on HCC-2998 colon it was -98% (active); with KM12 colon, -85.2% (active).
With `O=C(CNc1nc(-c2ccccc2)cs1)Nc1ccc([N+](=O)[O-])cc1Cl`, the growth is 16.7% in the experiment on SR leukemia; 15.5% with RPMI-8226 leukemia; 30.4% in the experiment with OVCAR-8 ovarian; 36.4% in the experiment on OVCAR-5 ovarian; 45.4% with OVCAR-4 ovarian; 35.8% in the experiment on SK-OV-3 ovarian. The growth in the experiment on IGROV1 ovarian was 33.9%; in the experiment with OVCAR-3 ovarian, 23.4%; in the experiment on HS 578T breast it was 17.6%; in the experiment on NCI/ADR-RES ovarian, -7% (active); in the experiment with T-47D breast, 12.5%; in the experiment with BT-549 breast it was 8.83% (active). In addition, the growth in the experiment on MDA-MB-435 melanoma is 44%; in the experiment with SW-620 colon, 23.2%; in the experiment with MCF7 breast it was 9.27% (active); in the experiment on HCT-116 colon, 21.4%; with HCC-2998 colon, 7.28% (active); in the experiment on KM12 colon, 29.1%. Besides, the growth with MDA-MB-468 breast was -30.3% (active).
For `CC1=C(c2cc(-c3ccc(Cl)cc3)c(C#N)c(N)n2)C(c2ccccc2)NC(=S)N1` (stereo not drawn), the growth in the experiment on SR leukemia is 2.54% (active); in the experiment with RPMI-8226 leukemia, 9.51% (active); in the experiment on OVCAR-8 ovarian it was 5.74% (active); in the experiment on OVCAR-5 ovarian, 93.5%; in the experiment with OVCAR-4 ovarian it was 81.3%; in the experiment on SK-OV-3 ovarian, 126%. Also, the growth was 65.7% in the experiment with IGROV1 ovarian; 17.1% in the experiment on OVCAR-3 ovarian; 75.3% in the experiment on HS 578T breast; 37.9% in the experiment with NCI/ADR-RES ovarian; 54.5% in the experiment on T-47D breast; 42.1% with BT-549 breast. In addition, the growth was 25.3% in the experiment with MDA-MB-435 melanoma; 45.7% with SW-620 colon; 31.6% in the experiment with MCF7 breast; -18.8% (active) in the experiment with HCT-116 colon; 83.3% in the experiment on HCC-2998 colon; 49.5% in the experiment with KM12 colon. Besides, the growth with MDA-MB-468 breast is 35%.
As for `O=C1CCC(N2Cc3cc(CC(=O)Nc4ccc(N5CCCCC5)cc4)ccc3C2=O)C(=O)N1` (stereo not drawn), the growth was 77.2% with SR leukemia; 66.4% in the experiment on RPMI-8226 leukemia; 20.9% with OVCAR-8 ovarian; 70.5% in the experiment on OVCAR-5 ovarian; 31.1% with OVCAR-4 ovarian; 61% in the experiment with SK-OV-3 ovarian. Moreover, the growth with IGROV1 ovarian was 31.8%; in the experiment on OVCAR-3 ovarian, 53.9%; in the experiment with HS 578T breast it was 27.4%; in the experiment with NCI/ADR-RES ovarian, 25.2%; in the experiment on T-47D breast, 14.1%; with BT-549 breast it was -9.03% (active). In addition, the growth with MDA-MB-435 melanoma is 70.5%; in the experiment with SW-620 colon, 24%; with MCF7 breast it was 59.7%; with HCT-116 colon it was 102%; with HCC-2998 colon it was 34.7%; in the experiment with KM12 colon, 41.1%.
`O=c1[nH]c2ccc(Cl)cc2cc1CSc1ccc(Nc2nccc(-c3ccc(Cl)cc3)n2)cc1`: the growth was 54.2% in the experiment on SR leukemia; 73% in the experiment with RPMI-8226 leukemia; -0.363% (active) with OVCAR-8 ovarian; 81.3% in the experiment on OVCAR-5 ovarian; -59.9% (active) with OVCAR-4 ovarian; 122% in the experiment on SK-OV-3 ovarian. Further, the growth was 84.7% in the experiment with IGROV1 ovarian; -63.1% (active) in the experiment on OVCAR-3 ovarian; 56.8% in the experiment with HS 578T breast; 50.2% with NCI/ADR-RES ovarian; 78.9% in the experiment with T-47D breast; 81.7% with BT-549 breast. Besides, the growth is 47% with MDA-MB-435 melanoma; 3.61% (active) in the experiment on SW-620 colon; 5.48% (active) in the experiment on MCF7 breast; 32.9% in the experiment with HCT-116 colon; 67% in the experiment with HCC-2998 colon; 31.4% with KM12 colon.
In the case of `CN(C(=O)c1ccc(C(C)(C)C)cc1)c1sc2c(c1C#N)CCC(=O)C2`, the growth with SR leukemia is 13.7%; in the experiment on RPMI-8226 leukemia, 9.38% (active); with OVCAR-8 ovarian, 5.3% (active); in the experiment with OVCAR-5 ovarian it was 8.47% (active); in the experiment on OVCAR-4 ovarian, 1.97% (active); in the experiment on SK-OV-3 ovarian it was 101%. The growth in the experiment on IGROV1 ovarian was -34.4% (active); with OVCAR-3 ovarian, -69.7% (active); in the experiment with HS 578T breast, 11.8%; with NCI/ADR-RES ovarian it was -35.1% (active); in the experiment with T-47D breast it was -40.3% (active); with BT-549 breast, -27.7% (active). Also, the growth in the experiment with MDA-MB-435 melanoma is 14.7%; in the experiment on SW-620 colon, -42.3% (active); in the experiment with MCF7 breast, 25.7%; in the experiment with HCT-116 colon, -9.14% (active); in the experiment with HCC-2998 colon it was -4.22% (active); with KM12 colon it was -6.74% (active). The growth in the experiment with MDA-MB-468 breast is -41.4% (active).
